Test systems include NCI-H23 lung; NCI-H226 lung; NCI-H322M lung; HOP-62 NSCLC; NCI-H460 lung; HOP-92 NSCLC; NCI-H522 lung; A549/ATCC NSCLC; 786-0 renal; COLO 205 colon; DU-145 prostate; K-562 leukemia; MALME-3M melanoma; RXF 393 renal; SF-268 CNS; SF-295 CNS; SF-539 CNS; UACC-257 melanoma; MDA-MB-231 breast; M14 melanoma.
What all share (assay): NCI-60 one-dose screen, 48 h (100 = growth as untreated, 0 = no growth, -100 = all killed)
What all share (conditions): 10 µM unless noted

SMILES strings stand for the structures. Compounds without any hit were thinned out: in the full panel of roughly 83,000, 20% have a hit.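 96-well plates, one dose, 48 hours. Percent growth reported; active if below 10.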 Unmarked numbers belong to inactive results. Active and inactive are the calls of the source.

Regarding `N#CC1=C(N)Oc2c(sc3c(Br)cccc23)C1c1ccc(Br)cc1` (stereo not given), the growth in the test on NCI-H23 lung was 20.4%; in the test with NCI-H226 lung it was 57.1%; in the test on NCI-H322M lung, 42.3%; with HOP-62 NSCLC it was 22%; with NCI-H460 lung, 6.62% (active); in the test on HOP-92 NSCLC it was 34.7%. For the same compound, the growth with NCI-H522 lung is -7.13% (active); with A549/ATCC NSCLC, 25.5%; in the test on 786-0 renal, 17.1%; in the test with COLO 205 colon, -49.5% (active); in the test with DU-145 prostate, 8.77% (active); in the test with K-562 leukemia it was 8.24% (active). For the same compound, the growth in the test on MALME-3M melanoma was 60%; with RXF 393 renal it was -2.19% (active); in the test on SF-268 CNS, 33.9%; in the test on SF-295 CNS, 0.128% (active); in the test with SF-539 CNS it was -14.2% (active); in the test with UACC-257 melanoma, 41.4%.
For `C=C1C(=O)O[C@H]2[C@H]1CC/C(COC(=O)CCC(=O)NCCOCCOCC(=O)Nc1ccc(OC)c(C(N)=O)c1O)=C\CC[C@@]1(C)O[C@@H]21`, the growth with NCI-H23 lung is 101%; in the test with NCI-H226 lung, 55.5%; in the test with NCI-H322M lung, 101%; in the test on HOP-62 NSCLC, 90.3%; in the test on NCI-H460 lung it was 79.3%; in the test on HOP-92 NSCLC, 68.6%. Besides, the growth with NCI-H522 lung was 26.5%; in the test on A549/ATCC NSCLC it was 91.4%; in the test with 786-0 renal, 91.8%; in the test with COLO 205 colon it was 63.7%; with DU-145 prostate, 101%; in the test on K-562 leukemia it was 86.2%. Moreover, the growth is 92.7% in the test on MALME-3M melanoma; 95.2% in the test on MDA-MB-231 breast; 67.9% with RXF 393 renal; 95.2% with SF-268 CNS; 97.3% with SF-295 CNS; 88.8% with SF-539 CNS. For the same compound, the growth with UACC-257 melanoma is 77.6%; with M14 melanoma it was 93.3%.
Consider `Cc1ccccc1C(=O)NN`, for which the growth is 104% in the test with NCI-H23 lung; 113% with NCI-H226 lung; 90.6% in the test with NCI-H322M lung; 93.3% in the test on HOP-62 NSCLC; 115% with NCI-H460 lung; 80.6% in the test on HOP-92 NSCLC. For the same compound, the growth was 92% with NCI-H522 lung; 89.2% with A549/ATCC NSCLC; 112% in the test on 786-0 renal; 110% in the test with COLO 205 colon; 120% in the test on DU-145 prostate; 104% with K-562 leukemia. For the same compound, the growth is 106% with MALME-3M melanoma; 126% in the test with MDA-MB-231 breast; 118% in the test on RXF 393 renal; 120% in the test with SF-268 CNS; 106% with SF-295 CNS; 114% in the test on SF-539 CNS. The growth in the test on UACC-257 melanoma was 103%; in the test on M14 melanoma, 107%.
Turning to `O=C1/C(=C/c2ccc(F)cc2)Sc2c(Br)cccc21`, the growth with NCI-H23 lung is 50%; in the test with NCI-H226 lung, 79.4%; in the test on NCI-H322M lung it was 72.6%; with HOP-62 NSCLC, 69.1%; with NCI-H460 lung, 93.6%; with HOP-92 NSCLC it was -3.06% (active). For the same compound, the growth in the test on NCI-H522 lung was 70.9%; in the test on A549/ATCC NSCLC it was 68.9%; in the test with 786-0 renal, 100%; in the test on COLO 205 colon it was 105%; with DU-145 prostate, 99.7%; with K-562 leukemia, 80%. The growth in the test on MALME-3M melanoma is 99.9%; in the test with RXF 393 renal it was 85.8%; in the test on SF-268 CNS, 79%; with SF-295 CNS it was 87.3%; in the test with SF-539 CNS it was 75.5%; in the test on UACC-257 melanoma, 85.9%. Besides, the growth with M14 melanoma is 92.8%.
For `COc1ccc(N)c(N)c1`, the growth with NCI-H23 lung was 96.4%; with NCI-H226 lung, 113%; with NCI-H322M lung, 95.4%; with HOP-62 NSCLC, 105%; in the test with NCI-H460 lung, 105%; in the test on HOP-92 NSCLC, 92.5%. Besides, the growth in the test with NCI-H522 lung was 81.4%; in the test on A549/ATCC NSCLC it was 98.1%; in the test on 786-0 renal, 102%; with COLO 205 colon, 105%; with DU-145 prostate, 111%; in the test on K-562 leukemia it was 97.8%. Moreover, the growth was 91.7% in the test with MALME-3M melanoma; 105% with MDA-MB-231 breast; 105% in the test with RXF 393 renal; 117% in the test with SF-268 CNS; 99.1% in the test on SF-295 CNS; 97.4% in the test with SF-539 CNS. Also, the growth in the test on UACC-257 melanoma is 114%; in the test on M14 melanoma it was 101%.
Take `COc1ccc(OC)c(/C=C2\Oc3cc(OCCN4CCC(Cc5ccccc5)CC4)ccc3C2=O)c1`: the growth in the test on NCI-H23 lung is 88.1%; in the test on NCI-H226 lung, 91%; in the test on NCI-H322M lung, 94%; in the test on HOP-62 NSCLC, 94.4%; with NCI-H460 lung, 82.2%; in the test with HOP-92 NSCLC, 55.2%. Further, the growth was 86.6% with NCI-H522 lung; 92% in the test with A549/ATCC NSCLC; 77.6% in the test on 786-0 renal; 25.3% with COLO 205 colon; 97.3% in the test on DU-145 prostate; 20.7% in the test on K-562 leukemia. Besides, the growth in the test on MALME-3M melanoma was 92.6%; in the test on MDA-MB-231 breast it was 82.9%; in the test with RXF 393 renal, 55.5%; with SF-268 CNS it was 85.1%; with SF-295 CNS, 102%; with SF-539 CNS, 87%. For the same compound, the growth is 101% in the test with UACC-257 melanoma and 77.2% in the test on M14 melanoma.
In the case of `Cc1cc(=O)oc2cc(OC(=O)CN3CCN(C)CC3)ccc12`, the growth with NCI-H23 lung was 97.4%; with NCI-H226 lung it was 100%; in the test on NCI-H322M lung, 105%; with HOP-62 NSCLC, 99.3%; with NCI-H460 lung, 102%; with HOP-92 NSCLC, 88.5%. Moreover, the growth in the test on NCI-H522 lung was 92.4%; in the test on A549/ATCC NSCLC, 102%; in the test on 786-0 renal it was 105%; in the test on COLO 205 colon it was 110%; in the test on DU-145 prostate, 109%; with K-562 leukemia, 93.7%. In addition, the growth in the test with MALME-3M melanoma is 112%; with MDA-MB-231 breast, 101%; in the test with RXF 393 renal, 101%; in the test with SF-268 CNS, 97.5%; in the test on SF-295 CNS, 101%; in the test on SF-539 CNS it was 98.4%. Also, the results for the growth in the test on UACC-257 melanoma and with M14 melanoma were 109% and 97.9%, respectively.
On to `COc1ccc(-c2nnc(COc3ccc(Cl)cc3Cl)o2)cc1OC`, for which the growth in the test on NCI-H23 lung was 56.3%; in the test on NCI-H226 lung, 32.8%; in the test with NCI-H322M lung, 16.8%; in the test on HOP-62 NSCLC it was -1.03% (active); in the test on NCI-H460 lung, -4.77% (active); in the test on HOP-92 NSCLC, -32.4% (active). The growth in the test with NCI-H522 lung was 19.4%; in the test with A549/ATCC NSCLC, 9.7% (active); with 786-0 renal, -70.8% (active); in the test on COLO 205 colon it was 58.5%; in the test with DU-145 prostate, 22.6%; in the test on K-562 leukemia, 65.1%. Besides, the growth in the test with MALME-3M melanoma is -1.79% (active); in the test with RXF 393 renal, -56.7% (active); in the test with SF-268 CNS it was 45.7%; with SF-295 CNS, 23.5%; in the test with SF-539 CNS it was 83.6%; in the test on UACC-257 melanoma, 37.7%.
